Drawing on PubChem BioAssay AID463173 (ICCB-Longwood Screening Facility, Harvard Medical School, 2010), this text covers survival for 93 compounds.

Molecules are shown by their SMILES. Out of some 52,000 compounds screened, about 1,700 (3.3%) were called active. This is one part of a sample in which actives are shown more often than they occur. Unmarked numbers belong to inactive results. Cut-off read from the data, not from the text of the source: active = survival mostly below about 52% (no sharp cut-off); inactive = mostly above about 56%.

This assay relates to Wild type. As to the kind of experiment: growth inhibition of S. aureus wild type versus tarO mutant, primary screen, teichoic acid synthesis inhibitors, RN4220, OD600 (AID 463173). The following applies: S. aureus RN4220 wild type/DeltatarO growth, OD600, 18 h, hits give low values, screened at 18.75 µg/mL (by protocol).
Consider `CCOc1ccc(Cn2c(CNS(=O)(=O)c3ccc([N+](=O)[O-])cc3)nc3cccnc32)cc1`, for which the survival is 87%.
As for `NC(=O)C1CCN(c2nc(C3CC3)nc3c2nnn3Cc2ccccc2Cl)CC1`, the survival is 108%.
With `CC(=O)NC(C)c1nc2ccccc2n1Cc1ccccc1Cl` (stereo not drawn) the figure was 91%.
With `CCOc1cc(Cl)c(S(=O)(=O)n2ccnc2)cc1Cl` the figure was 74%; with `CCCOC(=O)c1cccc(Nc2nc(C(=O)OCC)nc3ccccc23)c1`, 44%.
For `COC(=O)C(C)n1cnc2sc3c(c2c1=O)CCCC3` (stereo not drawn) the value was 102%; for `COc1ccc(NC(=O)Cn2cc(S(=O)(=O)N3CCN(c4ccccc4F)CC3)c3ccccc3c2=O)cc1Cl`, 100%; for `O=C(CSc1nnc(-c2ccc(F)cc2)o1)N1CCCc2ccccc21`, 66%.
With `CN(C)CCNC(=O)c1ccc(-n2c(-c3ccccc3)cc3c2CCCCC3)cc1`, the survival is 17%.
As for `Cc1ccc(C)c(NC(=O)CSc2nc3ccccc3nc2N2CCOCC2)c1`, the survival is 76%.
With `OCCNc1nc(-c2cccnc2)nc2ccccc12` the figure was 119%; with `COc1ccc(Cl)cc1N=C1NC(=O)CC(C(=O)Nc2ccccc2C(F)(F)F)S1` (stereo not drawn), 71%; with `Cc1cccc(NC(=O)CCn2cnnn2)c1C`, 71%.
For `Cc1ccc(-c2nc3cc(C(C)C)ccc3o2)cc1NC(=O)c1cccs1`, the survival is 72%.
With `Cc1ccccc1NS(=O)(=O)c1ccc2[nH]cc(C(=O)NC3CCCCC3)c(=O)c2c1` the figure was 80%; with `O=C(COCc1cc(-c2cccs2)on1)Nc1cccc(Cl)c1Cl`, 59%.
With `CC1CCN(c2ccc(-c3nc(-c4ccccc4)no3)cc2[N+](=O)[O-])CC1` the figure was 112%; with `COc1ccccc1NC(=O)N1c2ccccc2Sc2ccccc21`, -1% (active).
Turning to `Cc1cccc(-c2nc(N3CCN(c4ccc(F)cc4)CC3)c3ccccc3n2)c1`, the survival is 64%.
For `COC(=O)c1cc2sc(C)cc2n1Cc1ccc(F)cc1Cl` the value was 65%; for `Cc1ccc2nc(N3CCN(c4ccccc4F)CC3)c3nnnn3c2c1`, 76%; for `O=c1n(Cc2ccc(F)cc2)nc2n1-c1cc(Cl)ccc1OC2`, 76%.
With `CC(C)(C)C1CCc2c(sc(NC(=O)CCC(=O)O)c2C(=O)Nc2ccccc2C(F)(F)F)C1` (stereo not drawn) the figure was 1% (active).
With `COc1ccc(CNc2nc(-c3ccc(OC)cc3)cc(C(F)(F)F)n2)cc1` the figure was -5% (active); with `COC(=O)c1scc(-c2ccccc2)c1S(=O)(=O)Nc1cccc(C)c1C`, 100%; with `Cc1cc(OCC(=O)Nc2cc(-c3nc4ncccc4o3)ccc2C)ccc1Cl`, 88%.
On to `COc1cccc(Cn2c(=O)n(Cc3ccccc3)c(=O)c3c2c2cc(OC)ccc2n3C)c1`, for which the survival was 57%.
For `COC(=O)c1ccc(NC(=O)CN2C(=O)c3cccc4cccc2c34)cc1` the value was 85%.
For `CC(C)c1ccc(NC(=O)C(Cc2ccccc2)n2cccc2)cc1` (stereo not drawn) the value was 13% (active).
With `CCCC(C)C(=O)Nc1nnc(C(F)(F)F)s1` (stereo not drawn) the figure was 100%; with `COc1cccc(CNC(=O)c2cc(S(=O)(=O)N3CCCCC3)cn2C)c1`, -2% (active); with `Cc1ccc(OCCCCn2cnc3ccccc32)cc1`, 29% (active).
As to `COc1ccc(C)cc1NC(=O)c1nnn(CC(=O)Nc2c(C)cccc2C)c1N`, the survival is 74%.
Regarding `CCOC(=O)c1ccc(NC(=O)c2noc3c2CCCC3)cc1`, the survival was -2% (active).
For `O=C(Nc1ccccn1)c1ccccc1O` the value was 110%.
With `Cc1ccc(-n2c(C)cc(CO)c2C)cc1` the figure was 100%; with `Cc1nn2c(=O)cc(COC(=O)c3ccccc3NC(=O)C(C)C)nc2s1`, 74%.
As for `CCOCCCN(Cc1ccco1)C(=O)c1cc2c(s1)-c1c(C)cccc1OC2`, the survival was 12% (active).
With `COC(=O)c1cc(-c2ccc(C)cc2)c2c(=O)n(C)c(=O)n(C)c2n1`, the survival was 105%.
Regarding `Cc1ccc(NC(=O)[C@H](Cc2ccccc2)N2Cc3ccccc3C2=O)cc1F`, the survival was 78%.
For `O=C(NCC(c1cccs1)S(=O)(=O)c1cccs1)c1ccccc1` (stereo not drawn) the value was 70%; for `CCc1ccc(NC(=O)CSc2nc3c(sc4ccccc43)c(=O)n2CCN(CC)CC)cc1`, 73%.
With `CCOc1ccc(S(=O)(=O)N(C(C)=O)c2ccc3oc(C)c(C(=O)OC)c3c2)cc1` the figure was 130%; with `CCC(=O)N1CCc2cc(S(=O)(=O)CCC(=O)N3CCN(c4ccccc4Cl)CC3)ccc21`, 78%.
With `CCc1nc(Nc2ccc(F)c(Cl)c2)c2c3c(sc2n1)CCCC3` the figure was -1% (active); with `Cc1ccc(CNC(=O)CCC(=O)N2CC3CCCN3c3ccccc32)cc1` (stereo not drawn), 82%.
With `Cc1cc(C)c(C#N)c(NC2CCCCC2)n1`, the survival was 92%.
For `CCOC(=O)c1ccc(NC(=O)CSc2nnc(CNC(=O)c3ccc(OC)cc3)n2CC)cc1` the value was 134%.
Take `CCCCOC(=O)c1c(C)oc2ccc(NS(=O)(=O)c3ccc(F)cc3C)cc12`: the survival is 1% (active).
As for `COc1cc(OC)c(NC(=O)c2c(C)oc3ncn(C)c(=O)c23)cc1Cl`, the survival was 88%.
For the compound `N#Cc1c(NC(=O)c2cc3nc(-c4ccc(Br)cc4)cc(C(F)(F)F)n3n2)sc2c1CCCC2`, the survival was 0% (active).
`CC(C)(C)c1ccc(C(=O)NCC(c2ccco2)S(=O)(=O)c2ccccc2)cc1` (stereo not drawn): the survival was 70%.
As for `CCc1nn2c(=O)c(S(=O)(=O)Nc3ccc(Br)cc3F)c(C)nc2s1`, the survival was 61%.
For `CC(C)(C)c1ccc(C2Sc3ccccc3NC3=C2C(=O)c2ccccc23)cc1` (stereo not drawn) the value was 82%.
With `Cc1sc2c(c1C)c(=O)n(CCc1ccccc1)c(=O)n2Cc1cccc(F)c1`, the survival was 9% (active).
With `Cc1ccc2cc(CN(CC3CCCO3)C(=O)C(F)(F)F)c3nnnn3c2c1C` (stereo not drawn) the figure was 115%; with `Cc1nc2c(C(=O)NCCc3ccc(Cl)cc3)c[nH]n2c(=O)c1Cc1ccccc1F`, -11% (active); with `CCOc1ccc(-c2cc(-c3nc(-c4cc(OC)c(OC)c(OC)c4)no3)[nH]n2)cc1`, 123%.
Consider `CC1=C(c2ccc(C(C)C)cc2)S(=O)(=O)N=C1N1CCC(C(=O)NCc2ccc(C)o2)CC1`, for which the survival was 63%.
For `CCCC(O)c1nc2ccccc2n1CCCOc1ccc(Cl)cc1` (stereo not drawn) the value was 97%; for `COc1ccc(-c2nn3c(-c4ccccc4C)nnc3c3ccccc23)cc1`, -3% (active); for `Cc1ccc(NC(=O)CSc2nc3ccccc3nc2N2CCOCC2)cc1`, 59%.
Consider `O=C(NCCSCc1c(F)cccc1Cl)C1CCN(S(=O)(=O)Cc2ccccc2)CC1`, for which the survival is 87%.
For `O=C(Cn1nc(Cc2cccnc2)c2ccccc2c1=O)N1CCN(c2ccc(F)cc2)CC1` the value was 89%; for `COc1ccc(OC)c(NC(=O)c2cc3c(=O)oc4ccccc4c3s2)c1`, 103%; for `Cc1ccc(Cn2c(SCC(=O)NCc3ccccc3Cl)nc3ccsc3c2=O)cc1`, -6% (active).
For `COc1ccc(CNC(=O)c2ccc3nc(CCc4ccccc4)oc3c2)c(OC)c1`, the survival is 131%.
With `COc1ccc(C2=Nc3ccccc3N(CC(=O)Nc3cccc(C(C)=O)c3)C(=O)C2)cc1` the figure was 136%.
As to `Cc1ccc(C(=O)n2nc(C)c(S(=O)(=O)N3CCOCC3)c2C)cc1`, the survival was 85%.
With `CCOc1ccc(-c2cc(NC(=O)Nc3cccc(C(C)=O)c3)c(C(=O)OC)s2)cc1` the figure was 81%; with `CCc1ccccc1N1CC(c2nc3ccccc3n2Cc2cccc(C)c2)CC1=O` (stereo not drawn), 66%.
As to `Cc1ccccc1C(=O)Nc1c(C)nc2ccccn2c1=O`, the survival was 10% (active).
As to `Cc1cccc(N2CCN(CCCNC(=O)Cn3ncc4c([nH]c5ccccc54)c3=O)CC2C)c1` (stereo not drawn), the survival is 101%.
For the compound `CC(=O)NCCNc1nc2c(S(=O)(=O)c3ccc(C)c(C)c3)nnn2c2ccc(Cl)cc12`, the survival was 80%.
On to `CCCCNC(=O)C(CC)Sc1nc2ccccc2c(=O)n1CCc1ccc(OC)c(OC)c1` (stereo not drawn), for which the survival was 127%.
With `Cc1ccc(C)c(N2CCN(C(=O)CSCc3ccccc3Cl)CC2)c1` the figure was 82%.
For `Cc1ccc(N2CC(NC(=O)CCCc3ccccc3)CC2=O)cc1` (stereo not drawn) the value was 53%; for `COc1cccc(Cn2c(CNC(=O)C(C)C)nc3cccnc32)c1`, 80%.
With `O=C(CSc1nc2ncccc2o1)Nc1ccc(Cl)cc1F` the figure was 81%; with `COc1ccc(C2CC(=O)c3cc(-c4nc(-c5ccc(Cl)cc5)c(C)s4)c(=O)[nH]c3C2)cc1` (stereo not drawn), 71%.
Regarding `Cc1ccc2nc(-c3ccc(Cl)c(NC(=O)c4ccc(Br)o4)c3)oc2c1`, the survival is 69%.
With `CCc1ccc(-c2nc(CN3CCCC(C(=O)N4CCN(c5cc(Cl)ccc5C)CC4)C3)c(C)o2)cc1` (stereo not drawn) the figure was 84%; with `Cc1cc(NC(=O)C(C)(C)Oc2ccc(Cl)cc2)cc(-c2nc3ncccc3o2)c1O`, 92%.
In the case of `O=C(NCCc1csc2nc(-c3ccccc3F)nn12)C(=O)Nc1cc(F)ccc1F`, the survival is 63%.
With `CCc1ccc(CNc2ccc3c(c2)ncn3C(C)(C)C)cc1` the figure was -16% (active); with `COCCn1c(SCC(=O)c2ccccc2)nc2cc(C(=O)NC3CCCC3)ccc2c1=O`, 76%; with `Cc1cccc(N2CCN(c3ncnc4c3cnn4-c3ccc(Cl)cc3)CC2C)c1` (stereo not drawn), 83%.
For `CCCNC(=O)CSc1c2c(nc3ccc(Cl)cc13)CCCC2` the value was 72%; for `Cc1ccc(-c2ccc(=O)n(CC(=O)NCCc3ccc(Cl)cc3)n2)cc1`, 73%; for `COc1cccc(CNC(=O)Cc2c(C(=O)O)c(C)cn2C)c1`, 0% (active).
For `OCCNc1nc2ccccc2n1CCOc1ccccc1` the value was 115%.
`CC(C)c1ccc(C(=O)CC2(O)C(=O)N(CCc3ccccc3)c3ccc(Cl)cc32)cc1` (stereo not drawn): the survival is 33%.
With `Cc1ccc(CSc2nc3ccsc3c(=O)n2CCC(C)C)cc1` the figure was -6% (active).
